# Source: ChEMBL document CHEMBL3433997, “St. Jude Leishmania screening dataset” (2016)
# Columns and labels:
# Type in all cases: functional
# [1] = biological target: Solute carrier family 2, facilitated glucose transporter member 1 (Homo sapiens) (UniProt P11166); experiment: ST_JUDE_LEISH: Cytotoxicity at 2uM final concentration against transgenic Leishmania Mexicana promastigotes LmGLUT1 that are glucose transport deficient and complemented with the human glucose transporter GLUT1. Activity is measured by DNA content using SYBR green in vitro
# [2] = biological target: Hexose transporter 1 (Plasmodium falciparum) (UniProt O97467); experiment: ST_JUDE_LEISH: Cytotoxicity at 2uM final concentration against transgenic Leishmania Mexicana promastigotes LmPfHT that are glucose transport deficient and complemented with the Plasmodium falciparum hexose transporter. Activity is measured by DNA content using SYBR green in vitro
# [3] = biological target: Glucose transporter (Leishmania mexicana) (UniProt O61059); experiment: ST_JUDE_LEISH: Cytotoxicity at 2uM final concentration against transgenic Leishmania Mexicana promastigotes LmGT2 that are glucose transport deficient and complemented with the L. Mexicana glucose transporter 2. Activity is measured by DNA content using SYBR green in vitro
# Solute carrier family 2, facilitated glucose transporter member 1 (Homo sapiens), sequence (P11166 whole entry): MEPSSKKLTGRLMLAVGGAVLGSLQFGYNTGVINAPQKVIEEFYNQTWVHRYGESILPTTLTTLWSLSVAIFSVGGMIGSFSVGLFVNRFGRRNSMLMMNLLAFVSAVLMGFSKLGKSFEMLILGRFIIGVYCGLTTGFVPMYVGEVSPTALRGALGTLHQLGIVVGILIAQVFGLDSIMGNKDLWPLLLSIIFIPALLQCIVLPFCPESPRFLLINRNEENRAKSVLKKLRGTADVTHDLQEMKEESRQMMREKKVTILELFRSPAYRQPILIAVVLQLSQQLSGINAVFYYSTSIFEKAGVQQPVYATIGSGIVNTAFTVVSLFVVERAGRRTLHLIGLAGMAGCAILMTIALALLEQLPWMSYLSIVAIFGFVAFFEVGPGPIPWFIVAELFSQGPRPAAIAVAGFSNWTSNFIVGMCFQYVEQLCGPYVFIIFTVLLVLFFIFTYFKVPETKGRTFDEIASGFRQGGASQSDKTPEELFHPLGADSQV
Compound,inhibition [1] [%],inhibition [2] [%],inhibition [3] [%]
CC(C)CC(C)NC(=O)C1Cc2c([nH]c3cc(Cl)ccc23)C2(CCN(CCc3ccccc3)CC2)N1 (stereo unspecified),6.97,7.27,4.34
Cc1ccc(F)cc1S(=O)(=O)Nc1cccc(CCN2CCC(N3CCCCC3)CC2)c1,3.52,6.1,0.55
CCS(=O)(=O)c1ccc(/C(=N/OC)c2ccc[nH]2)cc1,0.36,0.06,0.42
COc1ccccc1NC(=O)OC(COc1ccc(N)cc1)CN1CC=C(c2ccccc2)CC1 (stereo unspecified),0.46,0.25,0.98
N#Cc1ccc2c(c1)CCN(CCC1CCC(NC(=O)/C=C/c3c[nH]c4c(Br)cccc34)CC1)CC2 (stereo unspecified),16.5,15.6,6.85
CN(C)Cc1ccc(-c2cc3c(-c4ccc(CN(C)C)cc4)ccnc3[nH]2)cc1,5.17,12.8,2.4
Cc1noc(C)c1-c1cccc(CNCc2cccc(-c3ccc(-c4nc5cccc(C)c5[nH]4)cc3)c2)c1,1.89,1.4,0.96
CCCCc1ccc2ncc(C(=O)OCC)c(O)c2c1,-1.09,-0.73,-3.16
COc1cc2nc(N3CCN(C(=O)c4ccc(N(C(=O)OC(C)(C)C)C(=O)OC(C)(C)C)cc4)CC3)nc(N)c2cc1OC,-0.43,-0.06,0.52
CCOC(=O)c1ccc(NC(=O)N(Cc2ccc(-c3ccc(CN4CCNCC4)cc3)cc2)Cc2cccnc2)cc1,2.01,2.09,0.48
N=C(N)Nc1ccc(Cc2ccc(NC(=N)N)cc2)cc1,-0.68,-0.57,0.58
Nc1ncc(Cc2cc(Cl)c(N)c3ncccc23)c(N)n1,2.6,2.88,2.91
